# Reference: PubChem BioAssay
# For some assays here: Results with a measured potency or affinity are listed apart. The source made the active and inactive calls.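 The calls were made as follows, unless noted: active = fluorescence ratio normalized to control raised more than 50% in primary screen plus both repeat runs; inactive = the rest.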
# Columns and labels:
# [1] = system: TRPC4 beta (transient receptor potential cation channel C4), mouse; assay: TRPC4 cation channel opening, retest – cell-based, Fluo4 calcium, HEK293 TRPC4beta/mu-opioid, duplicates, 10 µM, confirmation (AID 2426); settings: Fluo4 calcium fluorescence, at 10 µM; active compounds read high
# [2] = system: transient receptor potential cation channel C4 beta (TRPC4), mouse; assay: TRPC4 cation channel opening, second retest – cell-based, second round, Fluo4, HEK293 TRPC4beta/mu-opioid, 1 µM, confirmation (AID 2461;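 active = primary screen active and over 50% activation in each of two duplicate runs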); settings: Fluo4 calcium fluorescence, at 1 µM; active compounds read high
# [3] = system: TRPC4 (transient receptor potential cation channel C4 beta), mouse; assay: potentiation of DAMGO EC20 TRPC4 response – cell-based, second round, Fluo-4, HEK293 TRPC4beta/mu-opioid, 1 µM, confirmation (AID 2554;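 active = primary screen hit whose fluorescence ratio, in both repeats, exceeds the weak agonist control mean by 3 SD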); settings: DAMGO EC20, Fluo-4 calcium flux, at 1 µM; active compounds read high
# [4] = system: TRPC4 beta (transient receptor potential cation channel C4), mouse; assay: potentiation of DAMGO EC20 TRPC4 response – cell-based, Fluo-4, HEK293 TRPC4beta/mu-opioid, confirmation (AID 2555;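 active = primary screen hit whose calcium fluorescence ratio, in both repeats, exceeds the weak agonist control mean by 3 SD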); settings: DAMGO EC20, Fluo-4 calcium flux, at 10 µM; active compounds read high
# [5] = molecular target: Short transient receptor potential channel 4 (Mus musculus) (UniProt Q9QUQ5); assay: blockers of DAMGO-evoked TRPC4 calcium flux – cell-based, Fluo4, HEK293 TRPC4beta/mu-opioid, confirmation (AID 2636;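 active = calcium signal cut by more than 3 SD below the full-agonist control yet still positive, in both repeats and the earlier primary screen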); settings: at 10 µM; active compounds read high
# [6] = molecular target: Short transient receptor potential channel 4 (Mus musculus) (UniProt Q9QUQ5); assay: blockers of DAMGO-evoked TRPC4 calcium flux – cell-based, second round, Fluo4, HEK293 TRPC4beta/mu-opioid, 1 µM, confirmation (AID 2637;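 active = calcium signal ratio cut to more than 3 SD under the fully stimulated control mean yet still positive, in both repeats and the primary screen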;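 as to inhibition: percent of integrated ratio relative to wells lacking test compound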); settings: at 1 µM; active compounds read high
# [7] = molecular target: Short transient receptor potential channel 4 (Mus musculus) (UniProt Q9QUQ5); assay: calcium entry via TRPC4 opening agents – cell-based, HEK293 TRPC4/mu-opioid, Fluo-4 calcium, dose response (AID 434937;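 active = primary screen activator hit with a dose response curve and TRPC4 channel activation at any tested dose; inactive = no activation, no dose response, or not a primary hit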)
# [8] = molecular target: Short transient receptor potential channel 4 (Mus musculus) (UniProt Q9QUQ5); assay: potentiation of DAMGO-evoked TRPC4 calcium signal – cell-based, HEK293 TRPC4/mu-opioid, Fluo-4 calcium, EC20 DAMGO, dose response (AID 434941;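 active = earlier screen potentiator hit that boosts the TRPC4 ion channel at some dose, with a dose response; inactive = no potentiation, no dose response, or not a prior hit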;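 also: calcium entry triggered by an EC20 dose of DAMGO at the co-expressed mu-opioid receptor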)
# [9] = molecular target: Short transient receptor potential channel 6 (Mus musculus) (UniProt Q61143); assay: TRPC6 blockade by TRPC4 inhibitor hits – cell-based, HEK293, membrane potential dye, duplicate, selectivity assay for TRPC4 inhibitor project, confirmation (AID 434948;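 active = active in primary screen and both duplicates, each dropping signal beyond three positive-control SD with fluorescence still positive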); settings: HEK293 TRPC6, membrane potential dye fluorescence, at 10 µM, stimulated with maximal-effect acetylcholine; active compounds read high
# [10] = molecular target: Short transient receptor potential channel 6 (Mus musculus) (UniProt Q61143); assay: TRPC6 opening by TRPC4 activator hits – cell-based, HEK293, membrane potential dye, duplicate, selectivity assay for TRPC4 activator project, confirmation (AID 434950;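 active = membrane potential signal rise above negative control mean plus 3 SD in both duplicates, also active in the earlier TRPC4 screen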); settings: HEK293 TRPC6, membrane potential fluorescence, at 10 µM; activation: active compounds read high; outcome: activation
# [11] = molecular target: Short transient receptor potential channel 6 (Mus musculus) (UniProt Q61143); assay: positive modulators of mouse TRPC6 channel – HEK293 cells, membrane potential dye, duplicate, selectivity assay for TRPC4 potentiator project, confirmation (AID 434952;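 active = compound raising the membrane signal above positive-control mean plus 3 SD in both repeats, and a primary screen hit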); settings: HEK293 TRPC6, membrane potential dye fluorescence, at 10 µM, maximal acetylcholine added after compound; active compounds read high
# [12] = molecular target: Short transient receptor potential channel 4 (Mus musculus) (UniProt Q9QUQ5); assay: calcium flux activators in TRPC4/5HT1a cells, counter-screen for TRPC4 activator project, cell-based, second counter screen, HEK293 TRPC4/5HT1a, Fluo-4 (AID 434977;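 active = calcium signal rise above buffer-control mean plus 5 SD in both duplicates, and also a hit in the primary screen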); settings: Fluo-4 calcium flux, at 10 µM; active compounds read high
# [13] = serotonin-gated TRPC4 signal block – cell-based, second counter screen, HEK293 TRPC4/5HT1a, Fluo-4, counter-screen for TRPC4 inhibitor project, confirmation (AID 434978;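 active = primary screen active whose calcium signal fell more than 3 SD beyond the full-serotonin control mean in both duplicate plates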;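 as to outcome: serotonin given first at submaximal then at maximal dose after compound preincubation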); settings: Fluo-4 calcium flux, at 10 µM, serotonin added to trigger calcium flux; active compounds read high
# [14] = system: TRPC4 (mouse), co-expressed with 5HT1a in HEK293; assay: enhancement of serotonin-evoked TRPC4 response – cell-based, second counter screen, HEK293 TRPC4/5HT1a, Fluo-4, counter-screen for TRPC4 potentiator project, confirmation (AID 434979;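 active = signal rise over 3 SD above mean of control wells given weak agonist, in both repeats and first screen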); settings: Fluo-4 calcium flux, at 10 µM, serotonin added at its EC20 dose; active compounds read high
# [15] = nonspecific calcium rise without TRPC4 – cell-based, HEK293 mu-opioid receptor line, counter-screen for TRPC4 activator project, confirmation (AID 449723;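 active = hit in primary screen, with calcium signal over 5 SD above buffer well mean in both duplicates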;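 also: counter screen cells carry the mu-opioid receptor alone and lack TRPC4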); settings: HEK293 mu-opioid cells, Fluo-4 calcium fluorescence, at 10 µM; active compounds read high
# [16] = nonspecific potentiation of DAMGO calcium response – cell-based, HEK293 mu-opioid receptor line, counter-screen for TRPC4 allosteric potentiator project, confirmation (AID 449724;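 active = calcium signal rise more than 3 SD above the low-dose agonist control mean, in both duplicate plates and the primary screen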); settings: HEK293 mu-opioid receptor cells, Fluo-4 calcium flux, at 10 µM, compound added before EC20 DAMGO stimulus; active compounds read high
# Sequence of Short transient receptor potential channel 4 (Mus musculus) (Q9QUQ5 whole entry, looked up): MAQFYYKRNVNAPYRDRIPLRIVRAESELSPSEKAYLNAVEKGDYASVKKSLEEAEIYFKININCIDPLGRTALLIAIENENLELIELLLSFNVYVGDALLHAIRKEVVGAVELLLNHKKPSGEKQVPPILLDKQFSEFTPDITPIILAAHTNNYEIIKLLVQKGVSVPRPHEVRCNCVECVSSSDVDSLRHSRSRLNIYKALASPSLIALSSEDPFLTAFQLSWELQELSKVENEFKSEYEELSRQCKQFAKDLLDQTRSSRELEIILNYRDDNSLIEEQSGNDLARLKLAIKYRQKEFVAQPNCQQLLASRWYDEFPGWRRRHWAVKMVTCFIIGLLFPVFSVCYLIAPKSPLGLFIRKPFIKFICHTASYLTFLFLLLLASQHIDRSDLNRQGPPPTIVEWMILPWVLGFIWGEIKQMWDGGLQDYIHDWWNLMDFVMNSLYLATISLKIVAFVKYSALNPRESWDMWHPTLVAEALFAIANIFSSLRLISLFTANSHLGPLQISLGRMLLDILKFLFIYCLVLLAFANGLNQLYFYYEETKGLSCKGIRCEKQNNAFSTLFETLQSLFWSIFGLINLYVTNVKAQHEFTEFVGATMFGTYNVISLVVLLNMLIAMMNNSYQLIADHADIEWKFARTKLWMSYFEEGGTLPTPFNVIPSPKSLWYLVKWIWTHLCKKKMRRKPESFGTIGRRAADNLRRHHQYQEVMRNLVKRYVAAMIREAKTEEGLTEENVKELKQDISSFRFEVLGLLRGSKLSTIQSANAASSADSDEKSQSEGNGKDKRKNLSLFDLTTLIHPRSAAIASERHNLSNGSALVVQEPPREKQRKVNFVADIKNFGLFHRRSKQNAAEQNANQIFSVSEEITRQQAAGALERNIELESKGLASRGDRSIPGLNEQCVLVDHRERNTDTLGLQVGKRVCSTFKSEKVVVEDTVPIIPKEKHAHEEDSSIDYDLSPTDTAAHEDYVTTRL
# Sequence of Short transient receptor potential channel 6 (Mus musculus) (Q61143 whole entry, looked up): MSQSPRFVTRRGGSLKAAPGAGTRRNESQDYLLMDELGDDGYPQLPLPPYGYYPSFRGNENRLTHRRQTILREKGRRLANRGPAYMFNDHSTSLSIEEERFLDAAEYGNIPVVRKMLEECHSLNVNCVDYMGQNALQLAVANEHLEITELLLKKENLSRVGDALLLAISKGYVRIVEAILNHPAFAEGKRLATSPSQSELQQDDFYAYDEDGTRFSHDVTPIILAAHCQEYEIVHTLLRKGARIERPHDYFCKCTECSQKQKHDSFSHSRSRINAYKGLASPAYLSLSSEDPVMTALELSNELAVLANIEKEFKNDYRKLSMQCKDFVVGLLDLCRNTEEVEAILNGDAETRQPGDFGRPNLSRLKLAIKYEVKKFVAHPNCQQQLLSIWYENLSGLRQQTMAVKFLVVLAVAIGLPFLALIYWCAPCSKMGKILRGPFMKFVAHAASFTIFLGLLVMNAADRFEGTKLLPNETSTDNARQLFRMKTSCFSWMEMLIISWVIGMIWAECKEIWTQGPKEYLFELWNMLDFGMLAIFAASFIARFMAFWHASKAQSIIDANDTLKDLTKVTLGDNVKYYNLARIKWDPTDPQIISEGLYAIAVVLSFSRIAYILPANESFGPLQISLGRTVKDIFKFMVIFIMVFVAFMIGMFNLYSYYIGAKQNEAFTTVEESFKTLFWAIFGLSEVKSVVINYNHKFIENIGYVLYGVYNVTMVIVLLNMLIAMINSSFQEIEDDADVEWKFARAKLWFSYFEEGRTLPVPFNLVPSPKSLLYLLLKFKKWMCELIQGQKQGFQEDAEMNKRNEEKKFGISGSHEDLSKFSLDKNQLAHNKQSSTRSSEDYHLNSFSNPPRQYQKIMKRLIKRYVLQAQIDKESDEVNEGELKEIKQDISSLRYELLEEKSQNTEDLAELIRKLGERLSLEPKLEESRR
compound,measurement,setting,value
CCOC(=O)c1c(-c2cccc(C)c2)csc1NC(=O)C1CC=CCC1C(=O)O (centres undefined),outcome,[1],inactive
same,outcome,[2],inactive
same,outcome,[3],inactive
same,outcome,[4],inactive
same,inhibition,[5],89% (active)
same,outcome,[6],inactive
same,outcome,[7],inactive
same,outcome,[8],inactive
same,outcome,[9],inactive
same,outcome,[10],inactive
same,outcome,[11],inactive
same,outcome,[12],inactive
same,inhibition,[13],46.1% (active)
same,outcome,[14],inactive
same,outcome,[15],inactive
same,outcome,[16],inactive
COC(=O)c1cccc2c1-c1ccccc1/C2=N/O,outcome,[1],inactive
same,outcome,[2],inactive
same,outcome,[3],inactive
same,outcome,[4],inactive
same,inhibition,[5],81% (active)
same,inhibition,[6],43% (active)
same,outcome,[7],inactive
same,outcome,[8],inactive
same,outcome,[9],inactive
same,outcome,[10],inactive
same,outcome,[11],inactive
same,outcome,[12],inactive
same,inhibition,[13],27.9% (active)
same,outcome,[14],inactive
same,outcome,[15],inactive
same,outcome,[16],inactive
N=c1n(CCO)c2ccccc2n1Cc1ccc(Cl)cc1,outcome,[1],inactive
same,outcome,[2],inactive
same,outcome,[3],inactive
same,outcome,[4],inactive
same,inhibition,[5],96% (active)
same,inhibition,[6],75% (active)
same,outcome,[7],inactive
same,outcome,[8],inactive
same,outcome,[9],inactive
same,outcome,[10],inactive
same,outcome,[11],inactive
same,outcome,[12],inactive
same,inhibition,[13],11.9% (active)
same,outcome,[14],inactive
same,outcome,[15],inactive
same,outcome,[16],inactive
OCCNc1nc(NCc2ccccc2)c2ccccc2n1,outcome,[1],inactive
same,outcome,[2],inactive
same,outcome,[3],inactive
same,outcome,[4],inactive
same,inhibition,[5],96% (active)
same,inhibition,[6],61% (active)
same,outcome,[7],inactive
same,outcome,[8],inactive
same,outcome,[9],inactive
same,outcome,[10],inactive
same,outcome,[11],inactive
same,outcome,[12],inactive
same,inhibition,[13],21.4% (active)
same,outcome,[14],inactive
same,outcome,[15],inactive
same,outcome,[16],inactive
c1ccc2c(c1)nnn2-c1ncnc2sc3c(c12)CCCC3,outcome,[1],inactive
same,outcome,[2],inactive
same,outcome,[3],inactive
same,outcome,[4],inactive
same,inhibition,[5],71% (active)
same,outcome,[6],inactive
same,outcome,[7],inactive
same,outcome,[8],inactive
same,outcome,[9],inactive
same,outcome,[10],inactive
same,outcome,[11],inactive
same,outcome,[12],inactive
same,inhibition,[13],21.8% (active)
same,outcome,[14],inactive
same,outcome,[15],inactive
same,outcome,[16],inactive
Clc1ccc(CN2C3=NCCN3c3ccccc32)cc1,outcome,[1],inactive
same,outcome,[2],inactive
same,outcome,[3],inactive
same,outcome,[4],inactive
same,inhibition,[5],99% (active)
same,inhibition,[6],75% (active)
same,outcome,[7],inactive
same,outcome,[8],inactive
same,outcome,[9],inactive
same,outcome,[10],inactive
same,outcome,[11],inactive
same,outcome,[12],inactive
same,inhibition,[13],14.4% (active)
same,outcome,[14],inactive
same,outcome,[15],inactive
same,outcome,[16],inactive
Nc1c2c(nc3c1CCCC3)CCCC2 (tested in a mixture with another compound),outcome,[1],inactive
same,outcome,[2],inactive
same,outcome,[3],inactive
same,outcome,[4],inactive
same,inhibition,[5],94% (active)
same,inhibition,[6],60% (active)
same,outcome,[7],inactive
same,outcome,[8],inactive
same,outcome,[9],inactive
same,outcome,[10],inactive
same,outcome,[11],inactive
same,outcome,[12],inactive
same,inhibition,[13],18.3% (active)
same,outcome,[14],inactive
same,outcome,[15],inactive
same,outcome,[16],inactive
N#Cc1c(-c2cccs2)nc(SCc2ccc(Cl)cc2)[nH]c1=O,outcome,[1],inactive
same,outcome,[2],inactive
same,outcome,[3],inactive
same,potentiation,[4],15% (active)
same,inhibition,[5],99% (active)
same,inhibition,[6],40% (active)
same,outcome,[7],inactive
same,outcome,[8],inactive
same,outcome,[9],inactive
same,outcome,[10],inactive
same,outcome,[11],inactive
same,outcome,[12],inactive
same,inhibition,[13],11.9% (active)
same,outcome,[14],inactive
same,outcome,[15],inactive
same,outcome,[16],inactive
N=c1sccn1CC(=O)Nc1ccccc1Oc1ccccc1,outcome,[1],inactive
same,outcome,[2],inactive
same,outcome,[3],inactive
same,outcome,[4],inactive
same,inhibition,[5],92% (active)
same,inhibition,[6],48% (active)
same,outcome,[7],inactive
same,outcome,[8],inactive
same,inhibition,[9],48% (active)
same,outcome,[10],inactive
same,outcome,[11],inactive
same,outcome,[12],inactive
same,inhibition,[13],34.6% (active)
same,outcome,[14],inactive
same,outcome,[15],inactive
same,outcome,[16],inactive
Nc1cc(C(F)(F)F)ccc1Nc1ccccc1,outcome,[1],inactive
same,outcome,[2],inactive
same,outcome,[3],inactive
same,outcome,[4],inactive
same,inhibition,[5],90% (active)
same,outcome,[6],inactive
same,outcome,[7],inactive
same,outcome,[8],inactive
same,outcome,[9],inactive
same,outcome,[10],inactive
same,outcome,[11],inactive
same,outcome,[12],inactive
same,inhibition,[13],27.6% (active)
same,outcome,[14],inactive
same,outcome,[15],inactive
same,outcome,[16],inactive
Clc1cccc(COn2c(-c3ccc(Cl)cc3Cl)nc3ncccc32)c1,outcome,[1],inactive
same,outcome,[2],inactive
same,outcome,[3],inactive
same,outcome,[4],inactive
same,inhibition,[5],83% (active)
same,inhibition,[6],45% (active)
same,outcome,[7],inactive
same,outcome,[8],inactive
same,outcome,[9],inactive
same,outcome,[10],inactive
same,outcome,[11],inactive
same,outcome,[12],inactive
same,inhibition,[13],41.3% (active)
same,outcome,[14],inactive
same,outcome,[15],inactive
same,outcome,[16],inactive
COc1ccc(Nc2nc(NCC3CCCO3)c3ccccc3n2)c(OC)c1 (centres undefined),outcome,[1],inactive
same,outcome,[2],inactive
same,outcome,[3],inactive
same,outcome,[4],inactive
same,inhibition,[5],93% (active)
same,inhibition,[6],50% (active)
same,outcome,[7],inactive
same,outcome,[8],inactive
same,inhibition,[9],5.5% (active)
same,outcome,[10],inactive
same,outcome,[11],inactive
same,outcome,[12],inactive
same,inhibition,[13],41.4% (active)
same,outcome,[14],inactive
same,outcome,[15],inactive
same,outcome,[16],inactive
CN1CCN(Cc2cn[nH]c2-c2ccc(F)cc2F)[C@@H](c2ccccc2)C1,outcome,[1],inactive
same,outcome,[2],inactive
same,outcome,[3],inactive
same,outcome,[4],inactive
same,outcome,[5],inactive
same,outcome,[6],inactive
same,outcome,[7],inactive
same,outcome,[8],inactive
same,outcome,[9],inactive
same,outcome,[10],inactive
same,outcome,[11],inactive
same,outcome,[12],inactive
same,outcome,[13],inactive
same,outcome,[14],inactive
same,outcome,[15],inactive
same,outcome,[16],inactive
CCn1c2ccccc2c2cc(/C=N/NC(=O)c3cc(O)cc(O)c3)ccc21,outcome,[1],inactive
same,outcome,[2],inactive
same,outcome,[3],inactive
same,outcome,[4],inactive
same,inhibition,[5],78% (active)
same,inhibition,[6],43% (active)
same,outcome,[7],inactive
same,outcome,[8],inactive
same,outcome,[9],inactive
same,outcome,[10],inactive
same,outcome,[11],inactive
same,outcome,[12],inactive
same,inhibition,[13],43% (active)
same,outcome,[14],inactive
same,outcome,[15],inactive
same,outcome,[16],inactive
